How the values were obtained:
Details in all cases: concentration: 1 μM, replicates: in singlicate; n = 1
EPHA4 = system: EPHA4
EPHA5 = system: EPHA5
EPHA6 = system: EPHA6
EPHA7 = system: EPHA7
EPHA8 = system: EPHA8
EPHB1 = system: EPHB1
EPHB2 = system: EPHB2
EPHB3 = system: EPHB3
EPHB4 = system: EPHB4
EPHB6 = system: EPHB6
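Also: KINOMEscan kinase panel screen.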

Row | SMILES | %Inh (EPHA4) [%] | %Inh (EPHA5) [%] | %Inh (EPHA6) [%] | %Inh (EPHA7) [%] | %Inh (EPHA8) [%] | %Inh (EPHB1) [%] | %Inh (EPHB2) [%] | %Inh (EPHB3) [%] | %Inh (EPHB4) [%] | %Inh (EPHB6) [%]
1 | O=C(Nc1n[nH]c2cc(-c3cccc(F)c3F)ccc12)C1CC1 [SB-733894] | 1 | 0 | 0 | 0 | 0 | 0 | 20 | 10 | 62 | 31
2 | Cc1cccc(-c2nc(Nc3ccncc3)c3ccccc3n2)n1 [GW855857] | 18 | 0 | 0 | 0 | 7 | 3 | 16 | 11 | 26 | 0
3 | C[C@@H]1CCCCN1c1cc(-c2ccc3c(N)n[nH]c3c2)nc(N)n1 [GSK2258759] | 2 | 0 | 1 | 0 | 3 | 12 | 0 | 7 | 15 | 14
4 | Cn1ccc2ncnc(Oc3cccc(C(=O)Nc4ccccc4)c3)c21 | 4 | 16 | 0 | 0 | 0 | 0 | 0 | 0 | 9 | 0
5 | Nc1nc(-c2nccs2)c(-c2ccnc3ccccc23)s1 [GW693542] | 11 | 0 | 8 | 10 | 17 | 13 | 0 | 10 | 1 | 5
6 | CC(=O)Nc1nc2cnc(Nc3cc(NC(=O)c4cccc(CCC#N)c4)ccc3C)nc2s1 | 16 | 6 | 27 | 10 | 16 | 6 | 24 | 14 | 19 | 45
7 | Cc1cccc(-c2nc(C)cc(Nc3ccncc3)n2)n1 [GSK257997] | 2 | 0 | 2 | 7 | 8 | 23 | 0 | 5 | 5 | 0
8 | Clc1cc(Cl)cc(Nc2ccnc(Nc3cc(Cl)cc(Cl)c3)n2)c1 [GSK175726] | 8 | 0 | 13 | 8 | 17 | 1 | 19 | 10 | 28 | 19
9 | COc1ccccc1-c1ccc2c(NC(=O)C3CC3)n[nH]c2n1 [SB-711239] | 13 | 0 | 9 | 4 | 9 | 0 | 11 | 15 | 14 | 6
10 | Cn1cncc1-c1ccc2ncnc(Nc3ccc(OCc4ccccc4)cc3)c2c1 [GW320571] | 13 | 2 | 19 | 1 | 12 | 6 | 0 | 23 | 8 | 3
11 | Cc1cc(-c2ccc3c(c2)CC[C@@H](N[C@@H](C)c2ccccc2)C3)cnc1N.Cl [GW412617] | 13 | 1 | 10 | 0 | 8 | 9 | 0 | 9 | 11 | 48
12 | Cc1cccc(-c2nc(Nc3ccc4[nH]ncc4c3)c3ccccc3n2)n1 [GW857175] | 0 | 0 | 0 | 0 | 0 | 11 | 0 | 0 | 0 | 43
13 | CN(C)CCN(C)C(=O)c1cc(-c2ccncc2)c(-c2ccc(Cl)c(O)c2)o1.Cl.Cl [SB-710397] | 6 | 0 | 8 | 13 | 16 | 8 | 12 | 11 | 5 | 5
14 | Cc1cccc(-c2cc(Nc3ccncc3)c3ccccc3n2)n1 [GSK223675] | 0 | 0 | 0 | 0 | 0 | 4 | 0 | 0 | 0 | 25
15 | Cc1csc(-c2nc(Nc3ccncc3)c3ccccc3n2)n1 [GW869640] | 8 | 13 | 6 | 6 | 5 | 7 | 0 | 9 | 0 | 28
16 | Cc1ccc(NC(=O)Nc2cccc(Cl)c2)cc1-c1ccc(C(=O)Nc2ccncc2)cc1 [GSK1398468] | 18 | 0 | 11 | 3 | 38 | 26 | 15 | 4 | 19 | 0

Row | SMILES | %Inh (EPHA4) [%] | %Inh (EPHA5) [%] | %Inh (EPHA6) [%] | %Inh (EPHA7) [%] | %Inh (EPHA8) [%] | %Inh (EPHB1) [%] | %Inh (EPHB2) [%] | %Inh (EPHB3) [%] | %Inh (EPHB4) [%] | %Inh (EPHB6) [%]
17 | Cc1nnc(-c2ccc3occ(-c4ccc(S(C)=O)cc4)c3c2)[nH]1 (centres unmarked) | 24 | 10 | 34 | 7 | 6 | 0 | 16 | 17 | 16 | 13
18 | COc1cc2ncnc(Nc3ccc4nc(-c5ccccc5)[nH]c4c3)c2cc1OC.Cl [GW282450] | 0 | 0 | 0 | 0 | 0 | 38 | 1 | 3 | 22 | 18
19 | COc1cc2ncn(-c3cc(OCC4CCCO4)c(C(N)=O)s3)c2cc1OC (centres unmarked) [GSK204607] | 7 | 0 | 1 | 0 | 3 | 24 | 0 | 0 | 27 | 23
20 | Cc1ccccc1-n1cnc2c(N)ncnc21 [SKF-97510] | 4 | 0 | 0 | 0 | 0 | 1 | 0 | 0 | 0 | 7
21 | Cc1cccc(-c2nc(Nc3cccc(C(N)=O)c3)c3ccccc3n2)n1 [GW876019] | 10 | 0 | 0 | 3 | 7 | 9 | 8 | 15 | 50 | 0
22 | Cl.NC(=O)c1cccc(Nc2nccc(Nc3ccc(Oc4cccc(Cl)c4)c(Cl)c3)n2)c1 [GW659008] | 3 | 0 | 0 | 3 | 19 | 0 | 0 | 0 | 16 | 68
23 | NC(=O)c1nnc2ccccc2c1N | 1 | 10 | 0 | 0 | 0 | 0 | 13 | 0 | 19 | 9
24 | O=C(Nc1n[nH]c2nc(-c3nccs3)c(Br)cc12)C1CCCC1 [SB-742609] | 25 | 0 | 20 | 10 | 14 | 0 | 0 | 26 | 10 | 46
25 | Cc1ccc(C(=O)Nc2ccc(Nc3ccnc4cc(-c5ccccn5)ccc34)cc2O)cc1.Cl [GW440146] | 0 | 0 | 0 | 4 | 10 | 5 | 14 | 0 | 0 | 48
26 | Cc1cc(NCC(c2ccccc2)c2ccccc2)nc(NCc2ccc(C(F)(F)F)cc2)n1 [GW497681] | 0 | 0 | 0 | 7 | 6 | 0 | 0 | 0 | 7 | 8
27 | Cc1ccc(NC(=O)Nc2cc(C(C)(C)C)nn2-c2ccccc2)cc1 [GSK1014915] | 24 | 0 | 28 | 9 | 25 | 14 | 0 | 20 | 12 | 19
28 | COc1ccc(Nc2nccc(NCCNC(=O)Nc3ccccc3F)n2)cc1 [GSK1379901] | 14 | 0 | 6 | 7 | 25 | 0 | 0 | 27 | 32 | 4
29 | CCn1c(-c2cccnc2O)nc2cnccc21 [SB-736715] | 0 | 0 | 0 | 0 | 0 | 0 | 6 | 0 | 0 | 0
30 | O=C1NC(=O)C(N2CCc3ccccc32)=C1c1ccccc1Cl [SB-373598] | 24 | 0 | 18 | 18 | 36 | 9 | 0 | 14 | 20 | 31
31 | COc1cc(Nc2nccc(N3CCC(NC(=O)Nc4cc(C)ccc4C)C3)n2)cc(OC)c1OC (centres unmarked) [GSK1379762] | 26 | 0 | 18 | 25 | 33 | 12 | 0 | 16 | 4 | 89
32 | O=C(Nc1ccccc1)Nc1cccc(Oc2ccc3nccn3n2)c1 | 0 | 0 | 0 | 0 | 0 | 0 | 3 | 0 | 10 | 9

— article PMC5540273 (PLoS ONE, 2017)
